Assay results published in PubChem BioAssay AID540276 (National Center for Advancing Translational Sciences (NCATS), 2011).
Several values for one entry are separate records, joined by “and”; a condition that tells them apart may be missing. Identical values can stand only once. The campaign covered roughly 300,000 compounds. About 5,400 (1.8%) were called active. Roughly 28% stayed inconclusive and do not appear here. Calls follow the shape of the full dose curve; tested in HEK293 cells. This excerpt belongs to a sample that is enriched for actives. Some compounds were tested as several samples or in several runs, with calls that do not always agree.

Assay: qHTS for inhibitors of binding or entry into cells for Marburg Virus
Conditions: Marburg virus pseudotyped entry inhibition, cell reporter; series mostly up to 37.8 µM; activity change, negative = inhibition: at the top concentration
% is scaled to controls: 0 for no effect and ±100 for the full control effect; potency is read from the fitted curve at half-maximal effect.

| Structure (SMILES) | activity change, negative = inhibition | Potency |
| --- | --- | --- |
| CC(=O)c1ccc(NC(=O)C(C)OC(=O)c2ccc(NS(=O)(=O)c3ccc4[nH]c(=O)[nH]c4c3)cc2)cc1 (configuration not stated) | 6.38% (inactive) |  |
| Cc1nnc(SCC(=O)N2c3ccccc3C(C)(c3ccc(Cl)cc3)CC2(C)C)s1 (configuration not stated) |  | 10 µM (active) |
| CCOc1ccc(/C=N/NC(N)=S)cc1 | -4.53% (inactive) |  |
| CCS(=O)(=O)Nc1ccc(C(=O)NCCSc2ccccc2)cc1 | 3.27% (inactive) |  |
| O=C(c1ccccc1F)N1CCC(c2nc3c(nnn3Cc3cccc(F)c3)c(=O)[nH]2)CC1 | -1.86% [at 46.1 µM] (inactive) |  |
| CC[C@@H]1Cc2cc(O)ccc2C2=C1c1ccc(O)cc1C[C@H]2CC |  | 35.5 µM (active) |
| Cc1c(CCO)c(=O)[nH]n1C(=O)c1c(F)cccc1F |  | 2.06 µM (active) |
| O=C1c2cccc3c([N+](=O)[O-])ccc(c23)C(=O)N1CC1CCCO1 (configuration not stated) |  | 23.1 µM (active) |
| CSCCC(NC(=O)c1ccccc1)C(=O)N1CCN(Cc2ccc(Cl)cc2)CC1 (configuration not stated) |  | 11.2 µM (active) |
| NC(=O)Cn1cc(/C=N\NS(=O)(=O)c2ccccc2)c2ccccc21 | -7.13% [at 46.1 µM] (inactive) |  |
| CC(C)Oc1ccc(Oc2ccc(C(F)(F)F)cn2)cc1 | 23.2% [at 46.1 µM] (inactive) |  |
| COc1ccc(OC)c(NC(=O)COC(=O)Cc2ccsc2)c1 | 2.26% (inactive) |  |
| COc1cc(/C=C2\C(=N)N3N=C(CC(=O)N4CCOCC4)SC3=NC2=O)cc(OC)c1OC | 0.659% [at 46.1 µM] (inactive) |  |
| COc1cc(-c2noc(C3CCCN(S(=O)(=O)c4cccc(Cl)c4)C3)n2)cc(OC)c1OC (configuration not stated) |  | inactive and 9.2 µM (active) |
| O=C(OCCOc1ccccc1F)c1cc(S(=O)(=O)N2CCOCC2)ccc1F |  | inactive |
| CCc1ccccc1NC(=S)N(CCN1CCCCCC1)Cc1ccco1 | 3.1% [at 46.1 µM] (inactive) |  |
| O=[N+]([O-])c1ccccc1/C=C/CN1CCCC(CO)C1 (configuration not stated) | 15.6% (inactive) |  |
| COc1ccc2c(c1)c(=Cc1ccc(N(C)C)cc1)c1cc(-c3ccccc3)[n+](C)n12 |  | 4.47 µM (active) |
| COc1cc2[nH]c(O)c(C=O)c2cc1OC | 0.231% [at 46.1 µM] (inactive) |  |
| COc1ccc(S(=O)(=O)N2CCN(CC(=O)N3c4ccccc4CC3C)CC2)cc1OC (configuration not stated) | 1.43% (inactive) |  |
| Cc1cc(Br)ccc1NC(=O)c1cnc(N2CCN(c3ccccn3)CC2)c2ccccc12 |  | 9.2 µM (active) |
| COc1ccccc1C(=O)c1ccccc1C(=O)c1ccccc1 | 11.4% [at 46.1 µM] (inactive) |  |
| COc1ccc(CCNC(=O)c2c(C)nn(-c3ccccc3)c2Cl)cc1 | -21.4% (inactive) |  |
| S=c1[nH]nc(-c2ccco2)n1/N=C/c1ccccc1 | 15.3% [at 46.1 µM] (inactive) |  |
| Fc1ccc([C@H]2C3=C(Nc4ncnn42)c2ccccc2O[C@H]3c2ccncc2)cc1 | -11% (inactive) |  |
| CCOC(=O)c1cc(S(=O)(=O)NCCc2ccc(OC)c(OC)c2)cn1C | -2.37% [at 46.1 µM] (inactive) |  |

| Structure (SMILES) | activity change, negative = inhibition | Potency |
| --- | --- | --- |
| C=CCN1CCN(C(=O)CCCc2ccccc2)CC1 |  | 2.51 µM (active) |
| COc1ccc(C2(CNC(=O)C(c3ccccc3)c3ccccc3)CCOCC2)cc1OC | -26.8% (inactive) |  |
| COc1ccc(S(=O)(=O)NCCc2c[nH]c3ccccc23)cc1OC | -2.61% [at 46.1 µM] (inactive) |  |
| Cc1ccc(NC(=O)CSC2=C(C#N)[C@H](c3ccc4c(c3)OCO4)CC(=O)N2)cc1C | -6.33% (inactive) |  |
| C/C(=N\NC(=O)C1(C)CC1(Br)Br)c1ccc(C)cc1C (configuration not stated) | -12.7% (inactive) |  |
| Cc1cc(NC[C@@H]2CCCO2)n2c(nc3ccccc32)c1C#N | 1.22% [at 46.1 µM] (inactive) |  |
| O=C(CSc1nc2ccccc2c(=O)n1CCCO)N1CCc2ccccc21 | -0.197% (inactive) |  |
| c1ccc2c(c1)[I+]c1ccccc1-2 |  | 0.282 µM (active) |
| COc1cc(/C=N/NC(=O)c2ccccc2)ccc1OS(=O)(=O)c1ccccc1 |  | 9.2 µM (active) |
| CC(=O)c1cccc(-c2ccc(CN3C(CC(C)C)C(=O)N(Cc4cn(CC5CCCCC5)nn4)CCS3(=O)=O)cc2)c1 (configuration not stated) | 0.481% (inactive) |  |
| CS(=O)(=O)Nc1ccc(C2=NN(S(C)(=O)=O)C(c3cccs3)C2)cc1 (configuration not stated) | 15.1% (inactive) |  |
| CC12CCCCC1=CC(=O)CC2 (configuration not stated) | 8.83% (inactive) |  |
| O=C1CC2(CCCC2)C(=O)N1CN1CCN(S(=O)(=O)c2ccc(F)cc2F)CC1 | -2.46% (inactive) |  |
| NC(=O)c1cc2ccccc2o/c1=N/NC(=O)c1cccc(F)c1 | -5.08% [at 46.1 µM] (inactive) |  |
| c1c2c(cc3sc(N4CCCCC4)nc13)OCCO2 |  | 0.562 µM (active) |
| COc1ccc(C(=O)Nc2ccccc2C(=O)N/N=C/c2ccccc2OC)cc1 | 2.26% (inactive) |  |
| CCOc1ccc(CN2CCNC(=O)C2CC(=O)NCCCC2CCCC2)cc1 (configuration not stated) | 10.3% (inactive) |  |
| CC1(c2ccccc2)NC(=O)N(CC(=O)Nc2cc(Cl)ccc2N2CCOCC2)C1=O (configuration not stated) | 2.18% (inactive) |  |
| COc1ccc(S(=O)(=O)N2CCN(c3cnccn3)CC2)cc1 | -12.3% (inactive) |  |
| Cc1nn2c3cc(N4CCOCC4)ccc3nc2c2ccccc12 | -9.17% (inactive) |  |
| COc1cccc(C(=O)N2CCCC(CCC(=O)NCc3ccc(F)c(F)c3)C2)c1 (configuration not stated) | -21.9% (inactive) |  |
| Cc1ccc(-n2c(-c3ccc([N+](=O)[O-])cc3)nc3ccccc3c2=O)cc1 | -30.2% [at 46.1 µM] (inactive) |  |
| Nc1cc(=O)n(Cc2ccccc2)c(=O)n1Cc1ccccc1 | 17% (inactive) |  |
| Cn1c(N)c(C(=O)COC(=O)/C=C/c2cccc(C(F)(F)F)c2)c(=O)n(C)c1=O | 17.7% (inactive) |  |
| O=C1c2ccccc2C(=O)C1C(=O)C1CC1 | 2.92% [at 46.1 µM] (inactive) |  |
| C[C@]12CC[C@H](O)CC1=CCC1C2CC[C@@]2(C)C1CC[C@@H]2NC(=O)CCC(=O)O (some centres not stated) | 3.4% (inactive) |  |
